These compounds were tested on EPHA3. Settings: concentration: 1 μM, replicates: in singlicate; n = 1.
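Also: KINOMEscan kinase panel screen.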

| Structure (SMILES) | %Inh [%] |
| --- | --- |
| CC(=O)N1CCN(c2ccc(Nc3nccc(-c4sc(C(C)C)nc4-c4cccc(NS(=O)(=O)c5cccc(Cl)c5)c4)n3)cn2)CC1 [GSK1660437] | 0 |
| CN(C)S(=O)(=O)c1cc(-c2ccc3nccc(-c4cccc(S(N)(=O)=O)c4)c3c2)cnc1N [GSK1669921] | 0 |
| O=C(NC1CCN(c2ccnc(Nc3ccc(F)cc3)n2)C1)c1cc2ccccc2s1 (stereo not shown) [GSK1379716] | 0 |
| Cn1cc(-c2ccc3c(c2)CCN3C(=O)Cc2cccc(Cl)c2)c2c(N)ncnc21 [GSK2606590] | 0 |
| FC(F)(F)c1ccc(/C=C/c2cncnc2Nc2ccc3[nH]c(Cc4ccccc4)nc3c2)cc1 [GW709199] | 0 |
| Cl.c1ccc(-c2ccc3c(Nc4ccc5[nH]ccc5c4)ccnc3c2)nc1 [GW440138] | 8 |
| c1ccc(-c2n[nH]cc2Nc2ccnc3ccccc23)nc1 [GW694077] | 0 |
| CC(C)c1nc(-c2cccc(NS(=O)(=O)c3c(F)cccc3F)c2F)c(-c2ccnc(Nc3ccc(N4CCOCC4)nc3)n2)s1 [GSK2008607] | 69 |
| COc1cc(Nc2nccc(N3CCC(NC(=O)c4cc5ccccc5s4)C3)n2)cc(OC)c1OC (stereo not shown) [GSK1379760] | 0 |
| COc1cc(Nc2ncc3c(C)nc(-c4cc5ccccc5[nH]4)n3n2)cc(OC)c1OC [GW869516] | 7 |
| Cn1cc(-c2[nH]c3cc(NC(=O)[C@H](N)C4CCCCC4)cc4c3c2C=NNC4=O)cn1 | 56 |
| COC(=O)Nc1nc2ccc(Oc3ccc(NC(=O)Nc4cc(C(F)(F)F)ccc4F)cc3)cc2n1C.Cl [GW692089] | 26 |
| CCS(=O)(=O)c1ccc(OC)c(Nc2nccc(-c3c(-c4cccc(NC(=O)c5c(F)cccc5F)c4)nn4ncccc34)n2)c1 [GSK326180] | 12 |
| CCn1c(-c2nonc2N)nc2c(C#CC(C)(C)O)nc(OC[C@H](N)c3ccccc3)cc21 [GSK943949] | 0 |
| CC(=O)Nc1nc2cnc(Nc3cc(NC(=O)c4cccc(C5(C#N)CC5)c4Cl)ccc3C)nc2s1 | 50 |
| COc1ccc(CNC(=O)NC2CCN(c3ccnc(Nc4ccc(F)cc4)n3)CC2)cc1 [GSK1379788] | 1 |

| Structure (SMILES) | %Inh [%] |
| --- | --- |
| O=C(O)C(F)(F)F.O=C(O)C(F)(F)F.O=c1[nH]ccc2nc(N[C@@H]3CCCNC3)nc(Nc3ccc(S(=O)(=O)N4CCOCC4)cc3)c12 [GSK2177277] | 98.9 |
| Cc1occc1-c1ncc(OC[C@@H](N)Cc2c[nH]c3ccccc23)cc1-c1ccc2[nH]nc(C)c2c1.O=C(O)C(F)(F)F [GSK682037] | 29 |
| CSc1cccc2c(-c3ccncn3)c(-c3ccc(F)cc3)nn12 [GW514786] | 0 |
| CN1CCN(Cc2cccc(-c3ccc4c(Nc5ccc(Oc6ccccc6)cc5)ccnc4c3)c2)CC1 [GW578342] | 3 |
| COc1cccc(NC(=O)NC2CCN(c3ccnc(Nc4cc(OC)c(OC)c(OC)c4)n3)C2)c1 (stereo not shown) [GSK1379763] | 0 |
| CN1CCN(CCCNc2nccc(-c3c(-c4ccc(F)cc4)nn4cc(C(F)(F)F)ccc34)n2)CC1 [GW621581] | 0 |
| COc1cc(Nc2nccc(N3CCC(NC(=O)Nc4cccc(C(C)=O)c4)C3)n2)cc(OC)c1OC (stereo not shown) [GSK1379753] | 0 |
| Cn1cc(-c2ccc3c(c2)CCN3C(=O)Cc2cccc(F)c2)c2c(N)ncnc21 [GSK2603358] | 0 |
| Clc1ccc(-c2nn3ncccc3c2-c2ccnc(Nc3ccc4c(c3)OCCO4)n2)cc1 [GW829116] | 0 |
| Cl.Cl.NCC(NC(=O)c1cc(-c2ccccc2)c(-c2ccnc3[nH]ccc23)s1)c1ccccc1 (stereo not shown) [GSK1321561] | 38 |
| c1ccc(Oc2ccc(Nc3ccnc4cc(-c5ccc(CNCCN6CCOCC6)o5)ccc34)cc2)nc1 [GW567145] | 17 |
| CC(C)(C)c1ccc2nccc(Nc3cccc(O)c3)c2c1 [GW856795] | 21 |
| COc1ccc(-c2coc3ccc(-c4nnc(SCc5ccc(OC)c(C(F)(F)F)c5)o4)cc23)cc1 | 0 |
| COc1cccc(C2=C(Nc3ccc(Cl)c(C(=O)O)c3)C(=O)NC2=O)c1 [SB-390769] | 0 |
| O=C(Nc1n[nH]c2nc(-c3ccc(O)cc3)ccc12)C1CC1 [SB-710363] | 16 |

Source: article PMC5540273 (PLoS ONE, 2017)
